Screen size: about 69,000 compounds; about 8,600 (12%) showed an effect of 50% or more. What follows is part of a selection rich in strong results, with near analogues and random picks from the rest.

The subject of this test is Plasmodium berghei. The test is described as follows: Screen against P. berghei liver stage (PbLuc), transformed with Luciferase, at 10uM. The format is functional, HepG2. As to conditions: tested at 10 uM.
On to `COCCN(Cc1ccco1)Cc1nc(-c2ccc(C)c(F)c2)no1`, for which the INHIBITION is reported as -16.7%.

In the case of `NC(=O)Cn1cc(NC(=O)N2CCN(c3ccc(F)cc3)CC2)cn1`, the INHIBITION was 7.333%. As for `O=C(c1ccnc(C2CCNCC2)c1)N1CCCC(CO)C1` (stereo not given), the INHIBITION is given as 23.9%. In the case of `C[C@]12CCCCN(C(=O)c3ccccn3)[C@H]1CCCC(=O)N2` it was 11.1%; in that of `Cc1cc(C2CCCN2Cc2ccc(S(=O)(=O)N3CCCC3)o2)on1` (stereo not given), 19.2%. For the compound `N#Cc1ccc(OCCN2CCc3cncnc3C2)cc1`, the INHIBITION is listed as 9.54%. In the case of `Cc1ccc(NC2CCN(C(=O)CCc3cscn3)CC2)nn1`, the INHIBITION was 7.12%. As for `COc1cccc(OC2CN(C(=O)c3c(C)noc3C)C2)c1`, the INHIBITION amounted to -57.7%. In the case of `C(=C\c1ccccc1)/CNCC1CCc2nncn2C1` (stereo not given), the INHIBITION worked out at 17.1%. As to `CCOc1ccc(C(=O)CCC(=O)N(C)Cc2snnc2C)cc1C`, the INHIBITION was 29.7%. In the case of `c1cnc(N2CCO[C@H]3CN(Cc4csnn4)C[C@H]32)cn1`, the INHIBITION was 23.3%.

Take `Cn1cc(CN2CC[C@H]3OCC[C@@H](C(=O)Nc4cnccn4)[C@@H]3C2)cn1`: the INHIBITION was 38.5%. Consider `O=C(c1ccccc1-c1ccccc1)N1C[C@@H]2CNC[C@]2(C(=O)O)C1`, for which the INHIBITION is recorded as 49.7%. As for `CCNc1ncc(C(=O)NCCCc2ccncc2)cn1`, the figure is 19.4%. In the case of `COc1ccccc1C(=O)N1CCOCC1c1c(C)n[nH]c1C` (stereo not given) it was -34.8%. In the case of `COc1ccc(Cl)cc1NCc1cc(C)on1` it was 11.783%; in that of `CN(CCN1CCN(c2ccccc2)CC1)C(=O)Nc1ccncc1`, 73.2%. `CC(C)(C)OC(=O)N1CCCN1C(=O)c1cccc(F)c1F`: the INHIBITION was determined as 31.9%. As for `CNC(=O)[C@H]1C[C@@H]2CN(S(=O)(=O)c3ccc(C)c(F)c3)C[C@@H]2N1C`, the figure is 0.542%. Take `Nc1nc(N)c2c(n1)OC1(CCN(C(=O)CC3CCNCC3)CC1)C2`: the INHIBITION was determined as -13.13%. `O=C(NCC1(COc2cnccn2)C[C@@H](O)[C@@H](O)C1)C1CC1` (stereo not given in full): the INHIBITION worked out at 18.2%.

In the case of `Cc1cc(C)n(CC(C)CNC(=O)NCc2c(C)cc(C)[nH]c2=O)n1` (stereo not given), the INHIBITION came to 42.3%. In the case of `COc1ccc(Cl)cc1CCNC(=O)NCc1ncnn1C` it was -23.5%. As for `CC(C)c1n[nH]c(C(=O)Nc2ccncc2)c1Br`, the figure is 77.6%. As for `Cc1ncsc1C(=O)NCc1cccnc1N(C)CCc1ccccn1`, the figure is 52.5%; as for `Cn1cc(CN2CCC(c3cc(COc4cccc(Cl)c4)[nH]n3)C2)cn1` (stereo not given), 21.955%; as for `COC(=O)N1CCN(Cc2csc(-c3ncccn3)n2)CC1`, -42.5%. For the compound `CC(NC(=O)NCCn1ccnc1)c1ccc2c(c1)OCCO2` (stereo not given), the INHIBITION was 31.8%.

In the case of `CCCn1ncc(CN2C[C@@H]3CCCN3C[C@@H]2CCSC)c1C`, the INHIBITION worked out at 57.4%. In the case of `Cc1cccc(CN2C[C@@H]3C[C@H](C(=O)NCc4cccnc4)[C@H](C2)O3)c1`, the INHIBITION was determined as 21.6%. With `O=C(NCCCNC(=O)c1cccc(O)c1)Nc1ccc(F)cc1F`, the INHIBITION stood at -4.74%.

In the case of `COc1ccccc1-c1ncc(CN2CCC3(CCN(C)C3)CC2)cn1`, the INHIBITION was 18.4%. As for `O=C(O)c1ccnc2c(Br)cccc12`, the figure is 9.32%; as for `COc1cccc(CN(C)Cc2nc(C(C)C)no2)c1`, 61.9%. In the case of `O=C(NCCc1ccn(-c2ccccc2)n1)N1CCCC(O)C1` (stereo not given) it was -16%; in that of `NCc1cn(CC2CCCN(C(=O)NCc3ccc(Cl)cc3)C2)nn1` (stereo not given), 45.8%; in that of `O=C(c1ccc2[nH]cnc2c1)N1CCCC1Cn1cccn1` (stereo not given), -0.514%. As for `O=C(NC1CC1)C1CN(c2nc3ccccc3s2)CCN1` (stereo not given), the figure is 65.6%; as for `COc1ncccc1NC(=O)N(Cc1ccccn1)C1CC1`, -47.6%.

As for `O=C(NC1CC1)c1cnc2n1CCCC2`, the INHIBITION is -40.6%. In the case of `Cc1cccc2[nH]cc(CC(=O)N3CCC(Nc4cccnn4)CC3)c12` it was 24%; in that of `Cn1ccnc1-c1nc(NC2CCCC2)ncc1-c1cccc(F)c1`, 63.8%. Regarding `O=C(C1CCCO1)N1CCC2(CC1)COCCN(Cc1cccnc1)C2` (stereo not given), the INHIBITION was 12.2%. Take `O=C(Cc1ccc(Cl)cc1)N[C@@H]1CCC[C@@H](O)[C@@H]1O`: the INHIBITION amounted to 14.21%.

Regarding `CC(C)(O)c1cn(C2CCN(C(=O)CCc3ccncc3)CC2)nn1`, the INHIBITION was determined as 23.9%. As for `CC1=C(C#N)C(=O)NC(=O)/C1=C\c1c(C)[nH]n(-c2ccc(C)cc2)c1=O`, the INHIBITION was 47.1%.

On to `Cc1cccc(Cn2c(=O)[nH]c3csnc3c2=O)c1`, for which the INHIBITION is on record as 12.8%. On to `COCCc1ncc(CN2C[C@@H](C(=O)O)[C@H](C(C)C)C2)cn1`, for which the INHIBITION came out at 50.2%. As for `Cc1sc2nc(CCN)nc(N3CCS(=O)(=O)CC3)c2c1C`, the figure is 31.3%. On to `Cn1cc(-c2nnn3c2COC(CNCc2cccnc2)C3)cn1` (stereo not given), for which the INHIBITION is reported as 27.4%. For `O=C1N(c2cccnc2)CCC12CCCN(Cc1ccoc1)C2` (stereo not given), the INHIBITION was -29.3%. In the case of `CN(Cc1nccn1C)C(=O)c1cccc(CCC(C)(C)O)c1` it was 39.4%. Turning to `COc1c(C(=O)NC(C)Cc2ccccc2Cl)c(C)nn1C` (stereo not given), the INHIBITION amounted to 17.5%.

In the case of `Cc1ccc(-c2ccccc2CC2(C(=O)NC(C)C)CCCNC2)cc1` (stereo not given), the INHIBITION amounted to 42.1%. As for `COCCC(=O)N(CCC#N)c1ccc(C)c(C)c1`, the figure is 27%; as for `CCOC(=O)[C@H]1[C@@H](O)C(=O)N(C)C12CCN(C(=O)c1ccccc1)CC2`, 58.5%; as for `CCn1c(NCc2ccccc2)nc2c(C)nn(C)c2c1=O`, 33.3%. With `CN(C)C(=O)COCC1CN(Cc2ccoc2)Cc2nnn(C)c21` (stereo not given), the INHIBITION was found to be -3.24%. As for `CS(=O)(=O)Cc1ccc(Cl)c(NCc2noc(C3CC3)n2)c1`, the figure is 57.8%; as for `CNC(=O)[C@@H]1C[C@@H](N)CN1c1nnc(-c2ccccc2)s1`, 74.9%; as for `CC(C)N1CCc2nnc(COc3cncnc3)n2CC1`, -2.25%. `COc1cccc(CN2CCN(c3cccc(C(C)C)n3)CC2)c1F`: the INHIBITION is given as -26.1%. In the case of `COC[C@H]1CC[C@H]2[C@H](CCN2S(=O)(=O)c2ccccc2)O1` it was 4.68%; in that of `O=C(Cn1cccnc1=O)NC(Cc1ccsc1)c1cccnc1` (stereo not given), 14.7%; in that of `O=C(CCOc1ccc(Br)cc1)N1CCN(c2cnccn2)CC1`, 43.2%.

For the compound `CCc1nc(C2CCCN2C(=O)c2ccc3c(c2)[nH]c(=O)n3C)no1` (stereo not given), the INHIBITION worked out at -21.7%. In the case of `CS(=O)(=O)Cc1nc(CN2CCOc3ccccc3C2)cs1` it was 7.31%; in that of `CCCn1ncc(CN2C[C@@H]3CCCN3C[C@H]2Cc2ccccc2)c1C`, 57.5%. As for `CCC(=O)N1CCCC(C(=O)c2cnn(-c3ccc(F)cc3)c2N)C1` (stereo not given), the INHIBITION was found to be 56.3%. Consider `CC(=O)c1cccc(-c2nc3c([nH]2)CCNC3)c1F`, for which the INHIBITION was 37.8%.
